Reference: PubChem BioAssay AID1508622 (National Center for Advancing Translational Sciences (NCATS), 2021)
Activity calls are given as the source filed them. A call without a number means that no potency is given here. Calls come from the whole dose curve; as a rule, active = well fitted activation curve with a large enough effect; inconclusive = small, poorly fitted or top-dose-only effect; inactive = no such curve, though single readings can be large or run the other way.

Experiment: Confirmatory qHTS for Identification of Small Molecule Activators of Huntingtin-Antisense Promoter Activity
Details: HEK293 HTT-AS promoter firefly luciferase reporter, 24 h; series mostly up to 57.5 µM
Procedure, shortened: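 2,500 luciferase reporter HEK293 cells/well; 24 h culture; cpds up to 57.5 uM final, PTC124 50 uM ctrl; 24 h, 37C; Dual-Glo FLuc reagent, 10 min RT; lum. Norm.: vehicle 0%, zero RLU -100%.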
Potency is the fitted concentration of half-maximal effect.

| Structure (SMILES) | Potency |
| --- | --- |
| CCN(CC)c1ccc(NC(=O)COCc2cc(-c3ccc4c(c3)OCO4)on2)c(C)c1 | inactive |
| CCCCOc1ccc(CNC(=O)Cc2ccc(NC(=O)N3CCSc4ncccc43)cc2)cc1 | inactive |
| CCOC(=O)C1CCC(CN(Cc2ccccc2)S(=O)(=O)c2ccc(Cl)cc2)CC1 (configuration not stated) | inactive |
| Cc1cccc(CCNC(=O)c2c[nH]c3ccc(S(=O)(=O)Nc4ccccc4F)cc3c2=O)c1 | inactive |
| CCc1cccc(C)c1NC(=O)CCCN1C(=O)C(c2ccccc2)Oc2cccnc21 (configuration not stated) | inactive |
| COc1ccc(-c2noc(N3CCN(c4cccc(C)c4C)CC3)n2)cc1OC | inactive |
| Cc1noc(/C=C/c2ccccc2F)c1S(=O)(=O)N1CCC(C(=O)Nc2ccc(C#N)cc2)CC1 | inactive |
| CC(=O)N1CCCc2cc(S(=O)(=O)N(C)CC(=O)Nc3ccc(Cl)cc3C)ccc21 | inactive |
| CCOc1ccc(S(=O)(=O)NCCc2sc3nc(-c4ccc(C)cc4)nn3c2C)cc1 | inactive |
| O=C(NCc1ccc(Cl)cc1)C1CCN(S(=O)(=O)c2ccc3c(c2)CCCN3C(=O)C2CCC2)CC1 | inactive |
| CCOc1ccccc1C(=O)Nc1ccc2nc3c(c(Nc4ccc(OC)c(OC)c4)c2c1)CCCC3 | inactive |
| Cc1cc(F)ccc1NC(=O)C1CCCN(C(=O)c2cnn(-c3ccccc3)c2-n2cccc2)C1 (configuration not stated) | inactive |
| Cc1ccc(CN2CCC(CNC(=O)c3cnn(-c4ccccc4Cl)c3C3CCN(C(=O)OC(C)(C)C)CC3)CC2)cc1 | inactive |
| CC1CCN(C(=O)CN2c3ccc(Br)cc3-c3ccccc3S2(=O)=O)CC1 | 2690 nM (active) |
| Cc1ccc(-c2ncn(-c3ccc(Nc4nccc(-c5cccc(N6CCOCC6)c5)n4)cc3)n2)cn1 | inactive |
| COc1ccc(Nc2c3c(nc4ccc(NC(=O)/C=C/c5cccc(OC)c5OC)cc24)CCCC3)cc1OC | inactive |
| COc1ccc(C2=CC(c3ccccc3Cl)n3nc(-c4ccc(Cl)cc4)nc3N2)cc1 (configuration not stated) | inactive |
| COc1ccc(-c2noc(CSc3nc4ccccc4[nH]3)n2)cc1OC | inactive |
| O=C(NCC1CCN(Cc2ccccc2F)CC1)Nc1ccc(F)c(Cl)c1 | inactive |
| COc1ccccc1C(=O)Oc1c(Sc2ccccc2)c(C)nn1C(C)(C)C | inactive |
| CCCN(C(=O)COc1cc(=O)n(CC)c2ccccc12)c1ccc(C(C)C)cc1 | inactive |
| CCOc1ccccc1C(=O)Nc1ccc(-n2nncc2-c2ccccc2)cc1 | inactive |
| CCc1ccc(NC(=O)CSc2nc(=O)n(Cc3cccnc3)c3c2CCC3)cc1 | inactive |

| Structure (SMILES) | Potency |
| --- | --- |
| CCNc1nc2c(c(=O)n(C)c(=O)n2C)n1Cc1ccc(F)cc1 | inactive |
| CCCCN(CC)C(=O)C1CCC(CNS(=O)(=O)c2cccc3nsnc23)CC1 (configuration not stated) | inactive |
| Cc1[nH]c2ccccc2c1CCNCc1ccc(C=CC(=O)NO)cc1 | 1900 nM (active) |
| O=C(NCCSc1c(-c2ccccc2)[nH]c2ccccc12)c1ccc(S(=O)(=O)N2CCOCC2)cc1 | inactive |
| CCOc1ccc(CCNC(=O)c2cc3n(n2)CCCN(Cc2ccc(C)cc2)C3=O)cc1OCC | inactive |
| O=C1CCCc2cc(S(=O)(=O)NCC3CCC(C(=O)Nc4ccc(Cl)cc4)CC3)ccc2N1 (configuration not stated) | inactive |
| Cc1nc(-c2ccc(F)cc2)sc1CCNC(=O)c1ccc(C(C)(C)C)cc1 | inactive |
| CN(C)CCNC(=O)C1CCN(Cc2cc3ccccc3n2Cc2ccccc2)CC1 | inactive |
| CCOC(=O)C1=C(CN2CCN(c3ccc(OC)cc3)CC2)NC(=O)NC1c1ccc(OC)cc1 (configuration not stated) | inactive |
| COc1cc(OC)cc(C(=O)Oc2c(Sc3ccccc3)c(C)nn2C(C)(C)C)c1 | inactive |
| Cc1cccc(Nc2nc(Nc3cccc(C)c3)nc(N3CCOCC3)n2)c1 | inactive |
| CCN1C(=O)c2ccccc2Sc2ccc(NC(=O)c3ccc(C)c(F)c3)cc21 | inactive |
| Cc1ccccc1-c1nc(CS(=O)CC(=O)N2CCN(c3cc(Cl)ccc3C)CC2)c(C)o1 (configuration not stated) | inactive |
| Cc1ccc(NC(=O)c2c(Nc3ccccc3C)sc(C(=O)c3ccccc3)c2N)cc1 | inactive |
| COc1ccc(NC(=O)CN2CCCN(S(=O)(=O)c3ccc(Br)cc3)CC2)c(OC)c1 | inactive |
| O=C(Nc1cccc(C(=O)N2CCN(c3ccc(Cl)cc3)CC2)c1)c1nsc2ccccc12 | 151 nM (active) |
| CCS(=O)(=O)c1ncc(Cl)c(C(=O)N(Cc2ccccc2)c2ccc(OC)cc2)n1 | inactive |
| CCOc1ccc(/C=C/c2nc(C#N)c(NCc3ccccc3)o2)cc1 | inactive |
| COc1ccc(-n2c(/C=C/c3cccc4ccccc34)nc3ccccc3c2=O)cc1Cl | inactive |
| COc1ccccc1NC(=O)CN1C(=O)C(C)(C)c2ccccc21 | inactive |
| CCN(C(=O)C1CCC(CNS(=O)(=O)c2cccc3nsnc23)CC1)c1ccccc1 (configuration not stated) | inactive |
| COc1ccc(NC(=O)Cn2nc(-c3ccncc3)ccc2=O)cc1Cl | inactive |
| Cc1ccc(NC(=O)c2ccc(F)c(S(=O)(=O)NCCc3ccccc3)c2)cc1F | inactive |

| Structure (SMILES) | Potency |
| --- | --- |
| COc1ccc2nc(N3CCN(C(=O)CS(=O)(=O)c4ccc(C)cc4)CC3)sc2c1 | inactive |
| Cc1ccc(NC(=O)c2ccc(F)c(S(=O)(=O)N3CCc4ccccc4C3)c2)cc1F | inactive |
| COc1cccc(C2=CC(c3cc(Br)ccc3F)n3nnnc3N2)c1 (configuration not stated) | inactive |
| COc1ccccc1N1CCN(C(CNC(=O)C(=O)NCc2cccnc2)c2cccnc2)CC1 (configuration not stated) | inactive |
| Cc1ccc(C)c(-n2nnc(C(=O)Nc3ccc(Br)cc3)c2C)c1 | inactive |
| CC(C)Oc1ccc(C(=O)N(Cc2ccco2)c2ccccn2)cc1 | 2690 nM (active) |
| COc1ccccc1CNC(=O)c1oc2ccc(S(=O)(=O)N3CCCCC3)cc2c1C | inactive |
| Cc1ccc(C)c(N2CCN(S(=O)(=O)c3cc(C(=O)Nc4ccccc4C(F)(F)F)ccc3F)CC2)c1 | inactive |
| O=C(Nc1ccc2c(c1)CCCN2C(=O)c1cccs1)c1cccc(C(F)(F)F)c1 | inactive |
| CCOc1ccc(CNC(=O)c2ccc(Sc3ccc(Cl)cc3)c(NC(C)=O)c2)cc1OC | inactive |
| COc1cc2ccccc2cc1C(=O)N1CCN(c2nc3ccc(F)cc3s2)CC1 | inactive |
| COc1ccc(-c2nnc(C3CCN(C(=O)c4ccccc4F)CC3)o2)cc1 | inactive |
| CCN(Cc1ccccc1)S(=O)(=O)c1ccc(N2CCCCS2(=O)=O)cc1 | inactive |
| COc1ccc(C)cc1NS(=O)(=O)c1ccc(-c2cnc(C3CC3)o2)cc1 | inactive |
| NC(=O)Nc1cc(-c2ccc(CN3CCOCC3)cc2)sc1C(N)=O | 23900 nM (active) |
| COc1ccccc1NC(=O)CSc1nnc(NC(=O)Nc2ccc(C)cc2)s1 | inactive |
| Cc1ccccc1OCC(=O)Nc1ccccc1C(=O)OCc1cc(=O)n2c(C)csc2n1 | inactive |
| COc1ccc(CNC(=O)c2c(Nc3ccccc3C)sc(C(=O)c3ccccc3)c2N)cc1 | inactive |
| CCCCOc1ccc(CNC(=O)c2ccc(NC(=O)N3CCSc4ncccc43)cc2)cc1 | inactive |
| O=C(CCCn1ccc2cc(S(=O)(=O)N3CCCC3)ccc21)NCc1ccc(Cl)cc1 | inactive |
| Cc1cccc(C2C=C(c3ccc(F)cc3)Nc3nc4ccccc4n32)c1 (configuration not stated) | 1070 nM (active) |
| Cc1cccc(NC(c2cccc(Cl)c2)c2ccc3cccnc3c2O)n1 (configuration not stated) | inactive |
| CC(C)c1ccc(NC(=O)c2ccc(F)c(S(=O)(=O)N3CCc4ccccc4C3)c2)cc1 | inactive |

| Structure (SMILES) | Potency |
| --- | --- |
| COc1ccc(-n2nc3c(N4CCCC(C(=O)NCCc5ccc(C)cc5)C4)nnc(C)c3c2C)cc1 (configuration not stated) | inactive |
| Cc1ccc(-c2onc(C)c2C)cc1S(=O)(=O)N1CCC(C)CC1 | inactive |
| CCOC(=O)c1cc(-c2ccccc2)n(CCC(=O)Nc2ccc(OC)c(Cl)c2)c1C | inactive |
| Cc1cc(C)c(S(=O)(=O)NCCc2csc3nc(-c4ccc(Cl)cc4)nn23)c(C)c1 | inactive |
| COc1cc(NC(=O)Cn2nc(C(F)(F)F)c3c2CCC3)cc(OC)c1OC | inactive |
| COc1ccc(N2CCN(C(=O)c3cc4c(-c5ccccc5F)nn(C)c4s3)CC2)cc1 | inactive |
| Cc1ccc(CN(C(=O)COc2cccc(Cl)c2)c2ccccn2)o1 | inactive |
| CCOc1ccc(NC(=O)c2ccc(F)c(S(=O)(=O)NCc3ccc4c(c3)OCO4)c2)cc1 | inactive |
| CC(=O)Nc1ccc(S(=O)(=O)Nc2cc(-c3cn4ccccc4n3)ccc2C)cc1 | 10700 nM (active) |
| CCn1c(=O)n(CC)c2cc(N3CCCCC3)c(NC(=O)Nc3cc(Cl)ccc3OC)cc21 | inactive |
| CCN1c2ccccc2-c2nc(SCC(=O)Nc3cc(F)ccc3F)ncc2S1(=O)=O | inactive |
| COc1ccc(NS(=O)(=O)c2ccc3c(c2)CCN3C(=O)C2CC2)cc1OC | inactive |
| COc1cc(C[C@@H](CO)[C@H](CO)Cc2ccc(O)c(OC)c2)ccc1O | inactive |
| Cc1ccc(NC(=O)C2CCN(S(=O)(=O)c3ccc4[nH]c5c(c4c3)CCCCC5)CC2)cc1 | inactive |
| CC1Cc2cc(S(=O)(=O)NCc3ccccc3Cl)ccc2N1C(=O)C1CCC1 (configuration not stated) | inactive |
| O=C(C1CCC1)N1CCCc2cc(S(=O)(=O)N3CCN(c4ccccc4)CC3)ccc21 | inactive |
| CCn1cc(C(=O)N2CCN(c3ccc(C)cc3)C(C)C2)c(=O)c2cc(S(=O)(=O)N3CCCC3)ccc21 (configuration not stated) | inactive |
| Cc1cc(C)c(Cn2c3ccccc3c3cnn(CC(=O)N4CCCCC4)c(=O)c32)c(C)c1 | inactive |
| CCN(CC)S(=O)(=O)c1ccc(C(=O)NCCSc2c(-c3ccc(OC)cc3)[nH]c3ccccc23)cc1 | inactive |
| COc1ccc(NS(=O)(=O)c2ccc3c(c2)CCCN3C(=O)C2CCC2)cc1OC | inactive |
| O=C(NCc1ccccc1)c1ccc(CSc2nc3cccnc3n2Cc2ccccc2)cc1 | inactive |
| O=C(NCc1cccc(Cl)c1)C1CCCN(c2nn3cc(-c4ccc(F)cc4)nc3s2)C1 (configuration not stated) | inactive |
| Cc1cccc(N2CCN(S(=O)(=O)c3ccc4c(c3)C(C(C)C)C(=O)N4)CC2)c1C (configuration not stated) | inactive |
